The list is not random: actives were taken first. Their share in the collection is about 4.5%.
Mdm2 MdmX PPI: inhibitors of human Mdm2-MdmX association, primary screen, cell-based, luminescence, split luciferase, SaOS-2, uHTS | 330,000 compounds, 3% hits | Protein Mdm4 (Homo sapiens) + E3 ubiquitin-protein ligase Mdm2 (Homo sapiens), … | SaOS-2 split-luciferase Mdm2/MdmX complementation | inhibition, % at 8 µM;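 active = inhibition of at least 50% at 8 µM in the primary screen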
Target sequence (O15151 whole entry, looked up): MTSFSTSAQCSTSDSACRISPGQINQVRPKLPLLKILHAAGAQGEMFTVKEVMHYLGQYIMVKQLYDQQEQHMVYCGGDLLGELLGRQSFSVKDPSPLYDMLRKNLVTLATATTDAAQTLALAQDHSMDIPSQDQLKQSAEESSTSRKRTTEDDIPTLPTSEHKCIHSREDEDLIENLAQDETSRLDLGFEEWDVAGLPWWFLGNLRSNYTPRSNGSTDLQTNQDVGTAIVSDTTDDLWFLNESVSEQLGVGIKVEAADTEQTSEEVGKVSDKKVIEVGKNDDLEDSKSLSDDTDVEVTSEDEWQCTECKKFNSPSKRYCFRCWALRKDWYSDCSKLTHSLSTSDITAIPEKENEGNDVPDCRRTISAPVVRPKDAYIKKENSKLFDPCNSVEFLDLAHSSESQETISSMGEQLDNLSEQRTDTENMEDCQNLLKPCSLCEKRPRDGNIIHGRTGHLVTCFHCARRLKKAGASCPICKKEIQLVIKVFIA
Target sequence (Q00987 whole entry, looked up): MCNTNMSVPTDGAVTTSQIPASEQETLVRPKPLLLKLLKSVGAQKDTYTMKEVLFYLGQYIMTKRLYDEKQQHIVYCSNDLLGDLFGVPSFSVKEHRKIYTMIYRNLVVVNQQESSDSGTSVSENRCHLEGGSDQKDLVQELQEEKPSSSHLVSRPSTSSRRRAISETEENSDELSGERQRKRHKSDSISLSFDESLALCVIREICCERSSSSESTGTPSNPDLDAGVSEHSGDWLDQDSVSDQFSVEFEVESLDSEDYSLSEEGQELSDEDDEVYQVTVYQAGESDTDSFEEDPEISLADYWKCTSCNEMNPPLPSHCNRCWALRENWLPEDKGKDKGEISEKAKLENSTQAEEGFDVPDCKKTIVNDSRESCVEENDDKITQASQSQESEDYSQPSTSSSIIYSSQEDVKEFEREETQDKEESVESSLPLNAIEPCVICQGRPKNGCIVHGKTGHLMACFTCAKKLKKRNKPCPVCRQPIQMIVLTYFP
CSC inhib: cancer stem cell viability inhibitors, primary screen, luminescence; 300,000 compounds, 1.1% hits; inhibition, % at 7.5 µM; cancer stem cell-like cells viability; AID 2717, 2010; in the data active = inhibition above about 75%; inconclusive = no clear call, values can overlap the other calls; tested in HMLE shEcad cells
697 NFkB inh: inhibitors of PMA/ionomycin-induced NF-kB reporter, 697 cells, primary screen, B-cell NF-kB inhibitor project, cell-based, luminescence, uHTS; 697 B-cell NF-kB luciferase reporter, 16 h; inhibition, % at 4 µM; 330,000 compounds, 0.33% hits; in the data active = inhibition above about 35%
Jurkat NFkB inh: inhibitors of induced NF-kB luciferase reporter, primary screen, TCR NF-kB activation inhibitor project, cell-based, luminescence, uHTS; 330,000 compounds, 0.53% hits; inhibition, % at 4 µM; Jurkat, PMA/ionomycin-induced NF-kB luciferase reporter; AID 435003, 2010; in the data active = inhibition above about 50%
Gli-Sufu antag: Gli-Sufu pathway antagonists, primary screen, luciferase luminescence, Sufu-KO-LIGHT cells, uHTS. Sufu-KO-LIGHT fibroblasts, Gli luciferase reporter luminescence. inhibition, % at 5 µM. 340,000 compounds, 0.74% hits. AID 588413, 2011;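 active = inhibition above about 55%, limit read from the data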
Beta cell apopt: inhibitors of cytokine-induced beta cell apoptosis, primary screen, luminescence; INS-1E cytokine-induced death, ATP luminescence, 48 h; percent of positive-control rescue, neutral wells zero; protection from apoptosis, % (test concentration not listed); 300,000 compounds, 0.8% hits; AID 435005, 2010;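 active = Every replicate reaches about 75%, or at least half do and their mean reaches it too, limit read from the data; inconclusive = At least half of replicates reach the limit but their mean does not; inactive = Under half of replicates reach the limit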;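 also: higher means more ATP so stronger rescue from cytokine killing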
Jurkat NFkB conf: PMA/ionomycin-induced NF-kB reporter inhibitors, Jurkat retest, confirmation, T-cell NF-kB inhibitor project, cell-based, luminescence, single concentration. shares compounds with Jurkat NFkB inh. Jurkat NF-kB luciferase, 16 h. inhibition, % at 4 µM. 2,700 compounds, 27% hits. AID 435020, 2010;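 active = inhibition reaching about 45% at 4 µM in either replicate, limit read from the data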
697 NFkB conf: PMA/ionomycin-induced NF-kB reporter inhibitors, 697 retest, confirmation, B-cell NF-kB inhibitor project, cell-based, luminescence, single concentration; shares compounds with 697 NFkB inh; 697 B-cell NF-kB luciferase, 16 h; inhibition, % at 4 µM; 2,000 compounds, 35% hits; AID 449746, 2010; in the data active = inhibition mostly above about 28%, no sharp cut-off; inactive = mostly below about 22%
Mdm2 MdmX conf: Mdm2-MdmX complex disruptors, retested hits, confirmation, luminescence, single concentration; shares compounds with Mdm2 MdmX PPI; Mdm2-MdmX binding, luminescent assay; inhibition, % at 8 µM; 10,000 compounds, 55% hits; AID 489028, 2010; in the data active = inhibition above about 40%
Full FLuc ctr: full-length luciferase signal inhibition, confirmation, counter-screen for Mdm2/MdmX interaction inhibitor project, cell-based, single concentration, SaOS-2. shares compounds with Mdm2 MdmX PPI. SaOS-2 full-length luciferase counterscreen, luminescence. inhibition, % at 8 µM. 6,200 compounds, 77% hits. AID 504607, 2011;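 active = mean inhibition at 8 µM reaching about 37%, which flags the compound as non-specific, limit read from the data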;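 also: p53-null SaOS-2 cells with luciferase driven by a doxycycline-inducible promoter; compound on cells about two nights before reading with doxycycline added after day one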
Numbers stand for hits; 0 = inactive; ? = inconclusive; - = not tested or not shown.

SMILES	Mdm2 MdmX PPI	CSC inhib	697 NFkB inh	Jurkat NFkB inh	Gli-Sufu antag	Beta cell apopt	Jurkat NFkB conf	Mdm2 MdmX conf	Full FLuc ctr	others
Cc1ccnc(Nc2nc(-c3ccccc3)cs2)c1	0	0	0	0	0	0	-	-	-	697 NFkB conf=0
Cc1nc2ccc(S(=O)(=O)NCC(=O)NCCc3ccc(Cl)cc3)cc2s1	0	0	0	0	0	0	-	-	-
Cc1cnc(NC(=O)c2ccc3c(c2)OCCO3)s1	74.1	-	0	69.8	0	-	76.8	80.1	0
Cc1ccc(NC(=O)Cn2c(O)c(N=NC(=O)c3ccncc3)c3ccccc32)cc1	0	0	0	0	0	0	-	-	-
O=C(NCCCO)C(=O)Nc1cc2c3c(c1)CCN3C(=O)CC2	0	0	0	0	0	0	-	-	-
O=[N+]([O-])c1ccc(O)c(/C=N/Nc2nc3ccccc3[nH]2)c1	89	102	0	55	0	99	0	52	48
Cn1ncc2c(N3CCN(c4ccc(Cl)c(Cl)c4)CC3)ncnc21	92.3	0	0	58.8	0	?	60.4	74.2	98.9
CCOC(=O)c1c2c(n(C)c1C)C(=O)C(=O)c1ccc(Br)cc1-2	95	121	0	52	0	0	0	98	48
O=C(Nc1nc2cc3c(cc2s1)OCCO3)c1ccncc1	0	0	0	0	0	0	-	-	-
S=C(Nc1ccc(-c2nc3ccccc3[nH]2)cc1)Nc1cccnc1	0	0	0	0	0	0	-	-	-	697 NFkB conf=0
Nc1nccnc1C(=O)OCC(=O)Nc1ccc2[nH]c(=O)[nH]c2c1	0	0	0	0	0	0	-	-	-
CCOC(=O)C(C)Oc1cccc2c(=O)n(CC(=O)NCc3ccc(F)cc3)ccc12 (centres undefined)	68.7	0	0	73.0	0	0	48.2	61.2	88.2
COc1ccc(N2CCc3c(C)nc4c(OC)cccc4c32)cc1	57.8	0	0	63.6	0	0	0	56.5	55.1
CCNC(=S)N1C2CCC1CC(NC(=O)Nc1ccc(C(=O)OCC)cc1)C2 (centres undefined)	0	0	0	0	0	0	-	-	-
COc1ccc(-n2nnnc2CNC(=O)C(=O)c2c(C)[nH]c3ccccc23)cc1	0	0	0	0	0	-	-	-	-
Cc1ccc(NC(=S)N/N=C/c2ccc(Cl)c([N+](=O)[O-])c2)cc1	0	0	0	0	0	0	-	-	-
CC(C)C[C@@H](CO)N1CCN(Cc2ccc([N+](=O)[O-])cc2)CCC1=O	0	0	0	0	0	0	-	-	-
COc1ccc(Nc2nc(-c3sc(C)nc3C)cs2)cc1	50.4	0	0	50.9	0	0	0	45.0	61.4
CCN1CCN(c2ccc(S(=O)(=O)N3CCCCC3)cc2NC(=O)/C=C/c2ccc([N+](=O)[O-])cc2)CC1	99	0	0	52	0	0	0	92	48
Cc1ccc(S(=O)(=O)Nc2ccccc2C(=O)N2CCN(C)CC2)cc1	0	0	0	0	0	-	-	-	-
Cc1cc(O)c(C(C)C)cc1NC(=O)Nc1ccc([N+](=O)[O-])cc1	-	-	-	-	0	-	-	-	-
OCCCNc1c2ccccc2nc2ccccc12	79	0	0	84	0	109	0	82	44
CC1CCN(S(=O)(=O)c2cc(F)ccc2CN2C(=O)c3cccnc3C2=O)CC1	0	0	0	0	0	0	-	-	-
CC1=C(C(=O)OCc2ccc3c(c2)OCO3)C(c2ccc(F)cc2)NC(=O)N1 (centres undefined)	91.0	0	0	59.3	0	0	0	92.1	48.7
CCCNC(=O)Cn1c(=O)/c(=C/c2ccc(-c3ccc([N+](=O)[O-])cc3)o2)s/c1=C\C(=O)C(C)(C)C	-	-	-	-	0	-	-	-	-
SMILES	Mdm2 MdmX PPI	CSC inhib	697 NFkB inh	Jurkat NFkB inh	Gli-Sufu antag	Beta cell apopt	Jurkat NFkB conf	Mdm2 MdmX conf	Full FLuc ctr	others
CC(C)[C@H](NC(=O)c1ccco1)C(=O)OCC(=O)c1ccc(Br)s1	0	0	0	0	0	0	-	-	-
CN(C)c1ccc(-c2nn3c(-c4ccccc4Cl)nnc3s2)cc1	53	0	0	75	0	0	63	66	65
Nc1nc(CCl)nc(N(c2ccccc2)c2ccccc2)n1	93.9	0	0	76.0	0	0	0	94.7	38.2
Cn1c(O)c(C2=c3ccccc3=NC2=O)[nH]c1=S	0	0	0	0	0	0	-	-	-
CCOC(=O)c1c(NC(=O)N/N=C/c2ccc(O)c(OC)c2)sc(C(C)=O)c1C	68	0	0	58	-	0	0	0	-
O=[N+]([O-])c1ccc(N=Nc2ccc(O)cc2O)cc1	98	83	63	59	0	0	0	56	0	697 NFkB conf=0
C=CCC[C@H](Cc1ccc(F)cc1)C(=O)OC[C@H](Cc1c[nH]c2ccccc12)NC(=O)[C@H](CC=C)CC(=O)NCCO	0	0	0	0	0	0	-	-	-
COc1ccc(C(=O)Nc2nc3ccccc3s2)c(OC)c1	100	0	69	85	88	0	91	99	52	697 NFkB conf=60
COc1ccc(NC(=O)CN(C)C(=O)C(C)Oc2ccc(Br)cc2)cc1 (centres undefined)	0	0	0	0	0	0	-	-	-
COc1ccc(-c2csc(Nc3cccc(C)n3)n2)cc1	0	0	0	0	0	-	-	-	-	697 NFkB conf=0
Cc1ccc(COC(=O)c2cc([N+](=O)[O-])ccc2N2CCOCC2)cc1	70.6	0	0	62.6	-	0	52.5	75.2	86.7
CCc1cccc2sc(N3CCN(C(=O)c4ccc([N+](=O)[O-])o4)CC3)nc12	94	0	0	51	76	0	0	75	46

Screening data as filed in PubChem.
